# Source: paper PMC11062922 (Nature Chemical Biology, 2023)
# Where two headings read alike, the source gives them in different places.
# Key:
# Conditions in all cases: read-out: apparent Kd, n = 1
# TBK1 = tested on: TBK1
# TGFBR1 = tested on: TGFBR1
# TNK1 = tested on: TNK1
# [1] = compound concentrations:100 nM and 1000 nM (sheet 'Lestaurtinib' of Supplementary Table 1),run:Lestaurtinib_02443_R3,Plate:MR009
# [2] = compound concentrations:100 nM and 1000 nM (sheet 'Lestaurtinib' of Supplementary Table 1),run:Lestaurtinib_02473_R3,Plate:MR010
# [3] = compound concentrations:100 nM and 1000 nM (sheet 'Lestaurtinib' of Supplementary Table 1),run:Lestaurtinib_02487_R2,Plate:MR012
# [4] = compound concentrations:100 nM and 1000 nM (sheet 'Lestaurtinib' of Supplementary Table 1),run:Lestaurtinib_02496_R2,Plate:MR013
# [5] = compound concentrations:100 nM and 1000 nM (sheet 'Lestaurtinib' of Supplementary Table 1),run:Lestaurtinib_02566_R1,Plate:MR014
# [6] = compound concentrations:100 nM and 1000 nM (sheet 'Lestaurtinib' of Supplementary Table 1),run:Lestaurtinib_02566_R2,Plate:MR014
# [7] = compound concentrations:100 nM and 1000 nM (sheet 'Lestaurtinib' of Supplementary Table 1),run:Lestaurtinib_02584_R3,Plate:MR017
# [8] = compound concentrations:100 nM and 1000 nM (sheet 'Lestaurtinib' of Supplementary Table 1),run:Lestaurtinib_02606_R1,Plate:MR019
# [9] = compound concentrations:100 nM and 1000 nM (sheet 'Lestaurtinib' of Supplementary Table 1),run:Lestaurtinib_02741_R3,Plate:MR023
# [10] = compound concentrations:100 nM and 1000 nM (sheet 'Lestaurtinib' of Supplementary Table 1),run:Lestaurtinib_02752_R2,Plate:MR025
# [11] = compound concentrations:100 nM and 1000 nM (sheet 'Lestaurtinib' of Supplementary Table 1),run:Lestaurtinib_02765_R2,Plate:MR026
# [12] = compound concentrations:100 nM and 1000 nM (sheet 'Lestaurtinib' of Supplementary Table 1),run:Lestaurtinib_02766_R1,Plate:MR027
# [13] = compound concentrations:100 nM and 1000 nM (sheet 'Lestaurtinib' of Supplementary Table 1),run:Lestaurtinib_02766_R3,Plate:MR027
# [14] = compound concentrations:100 nM and 1000 nM (sheet 'Lestaurtinib' of Supplementary Table 1),run:Lestaurtinib_02802_R1,Plate:MR029
# [15] = compound concentrations:100 nM and 1000 nM (sheet 'Lestaurtinib' of Supplementary Table 1),run:Lestaurtinib_02339_R2,Plate:MR001
# [16] = compound concentrations:100 nM and 1000 nM (sheet 'Lestaurtinib' of Supplementary Table 1),run:Lestaurtinib_02339_R3,Plate:MR001
# [17] = compound concentrations:100 nM and 1000 nM (sheet 'Lestaurtinib' of Supplementary Table 1),run:Lestaurtinib_02364_R3,Plate:MR002
# [18] = compound concentrations:100 nM and 1000 nM (sheet 'Lestaurtinib' of Supplementary Table 1),run:Lestaurtinib_02367_R2,Plate:MR003
# [19] = compound concentrations:100 nM and 1000 nM (sheet 'Lestaurtinib' of Supplementary Table 1),run:Lestaurtinib_02437_R3,Plate:MR007
substance,measurement,setting,value
Lestaurtinib,potency estimated from few doses,"TBK1; compound concentrations:100 nM and 1000 nM (sheet 'Lestaurtinib' of Supplementary Table 1),run:Lestaurtinib_02443_R1,Plate:MR009",1.62 µM
same,potency estimated from few doses,TBK1; [1],0.884 µM
same,potency estimated from few doses,"TBK1; compound concentrations:100 nM and 1000 nM (sheet 'Lestaurtinib' of Supplementary Table 1),run:Lestaurtinib_02473_R2,Plate:MR010",1.37 µM
same,potency estimated from few doses,TBK1; [2],0.851 µM
same,potency estimated from few doses,"TBK1; compound concentrations:100 nM and 1000 nM (sheet 'Lestaurtinib' of Supplementary Table 1),run:Lestaurtinib_02482_R1,Plate:MR011",1.35 µM
same,potency estimated from few doses,"TBK1; compound concentrations:100 nM and 1000 nM (sheet 'Lestaurtinib' of Supplementary Table 1),run:Lestaurtinib_02482_R2,Plate:MR011",1.32 µM
same,potency estimated from few doses,"TBK1; compound concentrations:100 nM and 1000 nM (sheet 'Lestaurtinib' of Supplementary Table 1),run:Lestaurtinib_02487_R1,Plate:MR012",0.95 µM
same,potency estimated from few doses,TBK1; [3],1.51 µM
same,potency estimated from few doses,TBK1; [4],1.24 µM
same,potency estimated from few doses,"TBK1; compound concentrations:100 nM and 1000 nM (sheet 'Lestaurtinib' of Supplementary Table 1),run:Lestaurtinib_02496_R3,Plate:MR013",1.35 µM
same,potency estimated from few doses,TBK1; [5],0.854 µM
same,potency estimated from few doses,TBK1; [6],1.41 µM
same,potency estimated from few doses,"TBK1; compound concentrations:100 nM and 1000 nM (sheet 'Lestaurtinib' of Supplementary Table 1),run:Lestaurtinib_02577_R1,Plate:MR016",0.807 µM
same,potency estimated from few doses,TBK1; [7],1.41 µM
same,potency estimated from few doses,"TBK1; compound concentrations:100 nM and 1000 nM (sheet 'Lestaurtinib' of Supplementary Table 1),run:Lestaurtinib_02601_R1,Plate:MR018",1.21 µM
same,potency estimated from few doses,"TBK1; compound concentrations:100 nM and 1000 nM (sheet 'Lestaurtinib' of Supplementary Table 1),run:Lestaurtinib_02601_R2,Plate:MR018",1.76 µM
same,potency estimated from few doses,"TBK1; compound concentrations:100 nM and 1000 nM (sheet 'Lestaurtinib' of Supplementary Table 1),run:Lestaurtinib_02601_R3,Plate:MR018",1.7 µM
same,potency estimated from few doses,TBK1; [8],1.53 µM
same,potency estimated from few doses,"TBK1; compound concentrations:100 nM and 1000 nM (sheet 'Lestaurtinib' of Supplementary Table 1),run:Lestaurtinib_02624_R1,Plate:MR020",1.91 µM
same,potency estimated from few doses,"TBK1; compound concentrations:100 nM and 1000 nM (sheet 'Lestaurtinib' of Supplementary Table 1),run:Lestaurtinib_02624_R2,Plate:MR020",1.4 µM
same,potency estimated from few doses,"TBK1; compound concentrations:100 nM and 1000 nM (sheet 'Lestaurtinib' of Supplementary Table 1),run:Lestaurtinib_02624_R3,Plate:MR020",1.46 µM
same,potency estimated from few doses,TBK1; [9],1.51 µM
same,potency estimated from few doses,"TBK1; compound concentrations:100 nM and 1000 nM (sheet 'Lestaurtinib' of Supplementary Table 1),run:Lestaurtinib_02748_R2,Plate:MR024",1.31 µM
same,potency estimated from few doses,TBK1; [10],0.837 µM
same,potency estimated from few doses,"TBK1; compound concentrations:100 nM and 1000 nM (sheet 'Lestaurtinib' of Supplementary Table 1),run:Lestaurtinib_02752_R3,Plate:MR025",0.961 µM
same,potency estimated from few doses,TBK1; [11],1.3 µM
same,potency estimated from few doses,TBK1; [12],0.972 µM
same,potency estimated from few doses,TBK1; [13],1.3 µM
same,potency estimated from few doses,"TBK1; compound concentrations:100 nM and 1000 nM (sheet 'Lestaurtinib' of Supplementary Table 1),run:Lestaurtinib_02768_R2,Plate:MR028",1.93 µM
same,potency estimated from few doses,"TBK1; compound concentrations:100 nM and 1000 nM (sheet 'Lestaurtinib' of Supplementary Table 1),run:Lestaurtinib_02768_R3,Plate:MR028",1.33 µM
same,potency estimated from few doses,"TBK1; compound concentrations:100 nM and 1000 nM (sheet 'Lestaurtinib' of Supplementary Table 1),run:Lestaurtinib_02795_R1,Plate:MR022",1.8 µM
same,potency estimated from few doses,"TBK1; compound concentrations:100 nM and 1000 nM (sheet 'Lestaurtinib' of Supplementary Table 1),run:Lestaurtinib_02795_R2,Plate:MR022",1.37 µM
same,potency estimated from few doses,"TBK1; compound concentrations:100 nM and 1000 nM (sheet 'Lestaurtinib' of Supplementary Table 1),run:Lestaurtinib_02795_R3,Plate:MR022",1.7 µM
same,potency estimated from few doses,TBK1; [14],0.976 µM
same,potency estimated from few doses,"TBK1; compound concentrations:100 nM and 1000 nM (sheet 'Lestaurtinib' of Supplementary Table 1),run:Lestaurtinib_02802_R2,Plate:MR029",1.3 µM
same,potency estimated from few doses,"TBK1; compound concentrations:100 nM and 1000 nM (sheet 'Lestaurtinib' of Supplementary Table 1),run:Lestaurtinib_03172_R2,Plate:MR031",1.75 µM
same,potency estimated from few doses,"TBK1; compound concentrations:100 nM and 1000 nM (sheet 'Lestaurtinib' of Supplementary Table 1),run:Lestaurtinib_03260_R1,Plate:MR033",1.46 µM
same,potency estimated from few doses,"TBK1; compound concentrations:100 nM and 1000 nM (sheet 'Lestaurtinib' of Supplementary Table 1),run:Lestaurtinib_03260_R2,Plate:MR033",1.58 µM
same,potency estimated from few doses,"TBK1; compound concentrations:100 nM and 1000 nM (sheet 'Lestaurtinib' of Supplementary Table 1),run:Lestaurtinib_03260_R3,Plate:MR033",1.24 µM
same,potency estimated from few doses,TGFBR1; [15],1.53 µM
same,potency estimated from few doses,TGFBR1; [16],1.42 µM
same,potency estimated from few doses,TGFBR1; [17],1.63 µM
same,potency estimated from few doses,TGFBR1; [18],1.9 µM
same,potency estimated from few doses,"TGFBR1; compound concentrations:100 nM and 1000 nM (sheet 'Lestaurtinib' of Supplementary Table 1),run:Lestaurtinib_02367_R3,Plate:MR003",2.07 µM
same,potency estimated from few doses,"TGFBR1; compound concentrations:100 nM and 1000 nM (sheet 'Lestaurtinib' of Supplementary Table 1),run:Lestaurtinib_02381_R1,Plate:MR004",2.08 µM
same,potency estimated from few doses,"TGFBR1; compound concentrations:100 nM and 1000 nM (sheet 'Lestaurtinib' of Supplementary Table 1),run:Lestaurtinib_02407_R1,Plate:MR005",2.02 µM
same,potency estimated from few doses,"TGFBR1; compound concentrations:100 nM and 1000 nM (sheet 'Lestaurtinib' of Supplementary Table 1),run:Lestaurtinib_02422_R1,Plate:MR006",0.964 µM
same,potency estimated from few doses,"TGFBR1; compound concentrations:100 nM and 1000 nM (sheet 'Lestaurtinib' of Supplementary Table 1),run:Lestaurtinib_02437_R2,Plate:MR007",1.79 µM
same,potency estimated from few doses,TGFBR1; [19],0.176 µM
same,potency estimated from few doses,"TGFBR1; compound concentrations:100 nM and 1000 nM (sheet 'Lestaurtinib' of Supplementary Table 1),run:Lestaurtinib_02438_R2,Plate:MR008",1.42 µM
same,potency estimated from few doses,"TGFBR1; compound concentrations:100 nM and 1000 nM (sheet 'Lestaurtinib' of Supplementary Table 1),run:Lestaurtinib_02438_R3,Plate:MR008",1.58 µM
same,potency estimated from few doses,TGFBR1; [1],1.32 µM
same,potency estimated from few doses,TGFBR1; [2],1.75 µM
same,potency estimated from few doses,"TGFBR1; compound concentrations:100 nM and 1000 nM (sheet 'Lestaurtinib' of Supplementary Table 1),run:Lestaurtinib_02482_R3,Plate:MR011",1.76 µM
same,potency estimated from few doses,TGFBR1; [3],1.4 µM
same,potency estimated from few doses,"TGFBR1; compound concentrations:100 nM and 1000 nM (sheet 'Lestaurtinib' of Supplementary Table 1),run:Lestaurtinib_02496_R1,Plate:MR013",1.53 µM
same,potency estimated from few doses,TGFBR1; [4],1.83 µM
same,potency estimated from few doses,TGFBR1; [5],0.827 µM
same,potency estimated from few doses,TGFBR1; [6],1.31 µM
same,potency estimated from few doses,"TGFBR1; compound concentrations:100 nM and 1000 nM (sheet 'Lestaurtinib' of Supplementary Table 1),run:Lestaurtinib_02566_R3,Plate:MR014",1.34 µM
same,potency estimated from few doses,"TGFBR1; compound concentrations:100 nM and 1000 nM (sheet 'Lestaurtinib' of Supplementary Table 1),run:Lestaurtinib_02577_R3,Plate:MR016",1.82 µM
same,potency estimated from few doses,TGFBR1; [7],1.58 µM
same,potency estimated from few doses,TGFBR1; [8],2.21 µM
same,potency estimated from few doses,"TGFBR1; compound concentrations:100 nM and 1000 nM (sheet 'Lestaurtinib' of Supplementary Table 1),run:Lestaurtinib_02606_R2,Plate:MR019",2.08 µM
same,potency estimated from few doses,TGFBR1; [9],1.35 µM
same,potency estimated from few doses,"TGFBR1; compound concentrations:100 nM and 1000 nM (sheet 'Lestaurtinib' of Supplementary Table 1),run:Lestaurtinib_02748_R1,Plate:MR024",1.42 µM
same,potency estimated from few doses,"TGFBR1; compound concentrations:100 nM and 1000 nM (sheet 'Lestaurtinib' of Supplementary Table 1),run:Lestaurtinib_02748_R3,Plate:MR024",1.75 µM
same,potency estimated from few doses,TGFBR1; [10],1.6 µM
same,potency estimated from few doses,TGFBR1; [11],2.02 µM
same,potency estimated from few doses,TGFBR1; [12],1.36 µM
same,potency estimated from few doses,TGFBR1; [13],1.57 µM
same,potency estimated from few doses,TGFBR1; [14],1.54 µM
same,potency estimated from few doses,"TGFBR1; compound concentrations:100 nM and 1000 nM (sheet 'Lestaurtinib' of Supplementary Table 1),run:Lestaurtinib_02896_R3,Plate:MR030",0.95 µM
same,potency estimated from few doses,"TGFBR1; compound concentrations:100 nM and 1000 nM (sheet 'Lestaurtinib' of Supplementary Table 1),run:Lestaurtinib_03172_R1,Plate:MR031",1.54 µM
same,potency estimated from few doses,"TGFBR1; compound concentrations:100 nM and 1000 nM (sheet 'Lestaurtinib' of Supplementary Table 1),run:Lestaurtinib_03172_R3,Plate:MR031",1.58 µM
same,potency estimated from few doses,"TGFBR1; compound concentrations:100 nM and 1000 nM (sheet 'Lestaurtinib' of Supplementary Table 1),run:Lestaurtinib_03252_R1,Plate:MR032",1.33 µM
same,potency estimated from few doses,"TGFBR1; compound concentrations:100 nM and 1000 nM (sheet 'Lestaurtinib' of Supplementary Table 1),run:Lestaurtinib_03252_R2,Plate:MR032",1.59 µM
same,potency estimated from few doses,"TNK1; compound concentrations:100 nM and 1000 nM (sheet 'Lestaurtinib' of Supplementary Table 1),run:Lestaurtinib_02339_R1,Plate:MR001",0.22 µM
same,potency estimated from few doses,TNK1; [15],0.0935 µM
same,potency estimated from few doses,TNK1; [16],0.256 µM
same,potency estimated from few doses,"TNK1; compound concentrations:100 nM and 1000 nM (sheet 'Lestaurtinib' of Supplementary Table 1),run:Lestaurtinib_02364_R2,Plate:MR002",0.213 µM
same,potency estimated from few doses,TNK1; [17],0.19 µM
same,potency estimated from few doses,"TNK1; compound concentrations:100 nM and 1000 nM (sheet 'Lestaurtinib' of Supplementary Table 1),run:Lestaurtinib_02367_R1,Plate:MR003",0.191 µM
same,potency estimated from few doses,TNK1; [18],0.208 µM
same,potency estimated from few doses,"TNK1; compound concentrations:100 nM and 1000 nM (sheet 'Lestaurtinib' of Supplementary Table 1),run:Lestaurtinib_02407_R3,Plate:MR005",0.213 µM
same,potency estimated from few doses,"TNK1; compound concentrations:100 nM and 1000 nM (sheet 'Lestaurtinib' of Supplementary Table 1),run:Lestaurtinib_02422_R3,Plate:MR006",0.075 µM
same,potency estimated from few doses,TNK1; [19],0.0158 µM
